{
  "source": "PubChem BioAssay AID463173",
  "about": "(ICCB-Longwood Screening Facility, Harvard Medical School, 2010)",
  "note": "Screen size: about 52,000 compounds; about 4,300 (8.3%) were called active. Cut-off read from the data, not from the text of the source: active = survival mostly below about 52% (no sharp cut-off); inactive = mostly above about 56%. Shown is part of a subset that was picked to be rich in actives.",
  "data": [
    {"test_system": "DeltatarO mutant", "assay": "growth inhibition of S. aureus wild type versus tarO mutant, primary screen, teichoic acid synthesis inhibitors, RN4220, OD600 (AID 463173)", "conditions": "OD600, 18 h, stronger effect = lower value, screened at 18.75 µg/mL (by protocol)", "values": [
      {"smiles": "CCCc1cnc2c(c1SCC(=O)Nc1c(C)cc(C)cc1C)c(=O)n(C)c(=O)n2C", "survival": "94% (inactive)"},
      {"smiles": "O=C(Nc1cccc(-c2nc3ccccc3[nH]2)c1)c1c(F)cccc1F", "survival": "37% (active)"},
      {"smiles": "CC(C)Oc1ccc(CN2CCc3nc(Nc4ccc5c(c4)OCCO5)ncc3C2)cc1", "survival": "77% (inactive)"},
      {"smiles": "COC(=O)c1ccc(Cn2c(SCc3cccc(C)c3)nc3ccncc32)cc1", "survival": "83% (inactive)"},
      {"smiles": "COc1ccc(CNC(=O)c2nc(SCc3ccc(C)cc3)ncc2Cl)cc1", "survival": "67% (inactive)"},
      {"smiles": "COCCCN1C(=O)c2ccccc2CC1(C)C(=O)NC1CCCCC1", "note": "(stereo not drawn)", "survival": "97% (inactive)"},
      {"smiles": "Cc1ccc(CN(C(=O)COc2cccc([N+](=O)[O-])c2)c2ccccn2)cc1", "survival": "39% (active)"},
      {"smiles": "CCS(=O)(=O)c1ncc(Cl)c(C(=O)Nc2c(C(=O)c3ccc(C)cc3)oc3ccccc23)n1", "survival": "50% (active)"},
      {"smiles": "Cc1cc2oc(C(=O)Nc3nc(-c4ccccc4)ns3)c(C)c2cc1Cl", "survival": "45% (active)"},
      {"smiles": "COc1ccc(N2CCN(C(=O)Nc3ccccc3Cl)CC2)cc1", "survival": "167% (inactive)"},
      {"smiles": "CCCN(CCC)c1nc(-c2ccccc2F)nc2ccccc12", "survival": "4% (active)"},
      {"smiles": "O=C(COc1ccccc1F)Nc1ccc2oc(-c3cccc(Cl)c3)nc2c1", "survival": "102% (inactive)"},
      {"smiles": "CCC1CN(C(=O)N2CCC(C(=O)NCc3ccc(OC)cc3OC)CC2)c2cc(C)ccc2O1", "note": "(stereo not drawn)", "survival": "79% (inactive)"},
      {"smiles": "CN(C)c1ccc(-c2nnc(SCC3CCCO3)n2C)cc1", "note": "(stereo not drawn)", "survival": "82% (inactive)"},
      {"smiles": "COc1ccc(NC(=O)C2CCN(S(=O)(=O)c3ccc4[nH]c5c(c4c3)CCCCC5)CC2)cc1", "survival": "113% (inactive)"},
      {"smiles": "CCc1ccc(NC(=O)CC2C(=O)NCCN2C(=O)c2ccccc2OC)cc1", "note": "(stereo not drawn)", "survival": "109% (inactive)"},
      {"smiles": "Cc1cc(C)cc(NC(=O)c2cc3c(=O)n(Cc4ccco4)ccc3nc2C)c1", "survival": "73% (inactive)"},
      {"smiles": "CC(C)(SC1CC(=O)N(c2ccccc2)C1=O)C(N)C(=O)O", "note": "(stereo not drawn)", "survival": "98% (inactive)"},
      {"smiles": "Cc1cc2nc(-c3ccc(NC(=O)c4cc5ccccc5o4)cc3)oc2cc1C", "survival": "51% (inactive)"},
      {"smiles": "CCC(C)Cn1c(COc2ccc(OC)cc2)nc2ccccc21", "note": "(stereo not drawn)", "survival": "-1% (active)"},
      {"smiles": "CCOC(=O)c1ccc2c(c1)N(C(CC)C(=O)Nc1ccccc1OC)C(=O)c1ccccc1S2", "note": "(stereo not drawn)", "survival": "101% (inactive)"},
      {"smiles": "Cc1c(-c2nsc(NC(=O)c3ccccc3)n2)nnn1-c1ccc(C(F)(F)F)c(Cl)c1", "survival": "86% (inactive)"},
      {"smiles": "COc1ccc(NC(=O)CSc2nnc(-c3nonc3NC(C)=O)n2C)cc1Cl", "survival": "55% (inactive)"},
      {"smiles": "COc1ccccc1N1CCN(C(=O)c2cc3c(s2)-c2ccccc2OC3)CC1", "survival": "88% (inactive)"},
      {"smiles": "CCCCS(=O)(=O)c1oc(-c2cccs2)nc1S(=O)(=O)c1ccc(F)cc1", "survival": "56% (inactive)"},
      {"smiles": "CCC(CC)C(=O)Nc1nnc(S(=O)(=O)N2c3ccccc3CC2C)s1", "note": "(stereo not drawn)", "survival": "61% (inactive)"},
      {"smiles": "COc1cccc(C(=O)Nc2ccc(-c3nc4ccccc4s3)cc2Cl)c1", "survival": "72% (inactive)"},
      {"smiles": "Cc1c(-c2ccccc2)nc2c(Cl)cccc2c1C(=O)OCC(=O)c1ccc(F)cc1", "survival": "75% (inactive)"},
      {"smiles": "Cc1ccc(-c2cc3ncc4c(n3n2)-c2cc(F)ccc2OC4)cc1", "survival": "108% (inactive)"},
      {"smiles": "CCCOC(=O)c1c(NC(=O)c2cc3ccccc3c(=O)o2)sc2c1CCC(C)C2", "note": "(stereo not drawn)", "survival": "112% (inactive)"},
      {"smiles": "CC(C(=O)O)N1C(=O)NC2NC(=O)NC21", "note": "(stereo not drawn)", "survival": "54% (active)"},
      {"smiles": "CCNC(=O)c1ccc(CSc2nc3cccnc3n2Cc2ccc(OC)cc2)cc1", "survival": "0% (active)"},
      {"smiles": "CNc1oc(/C=C/c2cc(OC)c(OC)c(OC)c2)nc1C#N", "survival": "69% (inactive)"},
      {"smiles": "COc1ccc(CNC(=O)CCS(=O)(=O)c2cc3c4c(c2)CCN4C(=O)CC3)cc1OC", "survival": "66% (inactive)"},
      {"smiles": "COc1ccc(NC(=O)c2ccc3c(=O)n4nc(Nc5cc(C)ccc5C)sc4nc3c2)cc1", "survival": "116% (inactive)"},
      {"smiles": "Cc1ccccc1Nc1c(-c2c[nH]c3ccccc23)nc2cccc(C)n12", "survival": "144% (inactive)"},
      {"smiles": "Cc1cc(C)nc(Nc2ccc(O)cc2)n1", "survival": "91% (inactive)"},
      {"smiles": "O=C(Cn1c(=O)nc(-c2ccccc2)c2ccccc21)Nc1ccc(Cl)cc1F", "survival": "73% (inactive)"},
      {"smiles": "Cc1ccc(CCNC(=O)c2ccc3c(Cl)c4c(nc3c2)CCCC4)cc1", "survival": "61% (inactive)"},
      {"smiles": "CC(=O)Nc1ccc(Nc2c(CCC(C)C)c(C)c(C#N)c3nc4ccccc4n23)cc1", "survival": "136% (inactive)"},
      {"smiles": "CCOC(=O)c1cnc2ccc(C(=O)OC)cc2c1Nc1ccc(N2CCOCC2)cc1", "survival": "144% (inactive)"},
      {"smiles": "COc1cccc(CSc2nc3ccncc3n2CC(=O)Nc2ccc(OC)c(OC)c2OC)c1", "survival": "98% (inactive)"},
      {"smiles": "CCN(c1ccccc1)S(=O)(=O)c1c(C)nc2scc(C)n2c1=O", "survival": "66% (inactive)"},
      {"smiles": "COc1cccc(Nc2nc3ccc(C(=O)c4ccccc4)cc3n3c(C)nnc23)c1", "survival": "85% (inactive)"},
      {"smiles": "COc1ccc(Cl)cc1NC(=O)NCc1noc2ccccc12", "survival": "35% (inactive)"},
      {"smiles": "COc1ccc(-n2nnc(-c3nsc(NC(=O)c4ccc(C)c(C)c4)n3)c2C)cc1Cl", "survival": "126% (inactive)"},
      {"smiles": "CCc1ccc(NC(=O)c2sc3nc4c(cc3c2N)CN(CC)CC4)cc1", "survival": "49% (active)"},
      {"smiles": "CCOc1ccc(N2CC(NC(=O)c3ccc(S(=O)(=O)N4CCCCC4)cc3)CC2=O)cc1", "note": "(stereo not drawn)", "survival": "79% (inactive)"}
    ]}
  ]
}
